Most compounds without a hit are left out; they make up all but 3.1% or so of the library.
Rin1 Abl inh: inhibitors of Rin1-Abl protein binding, primary screen, biochemical, TR-FRET. inhibition, % at 7.35 µM. 0.4% of 360,000 active. Tyrosine-protein kinase ABL1 (Homo sapiens) + Ras and Rab interactor 1 (Homo sapiens), …; in the data active = inhibition above about 5%, passing the limit was not always enough
Neddylation inh: inhibitors of cullin neddylation, primary screen, biochemical, TR-FRET, uHTS, NAE and Ubc12; 0.58% of 360,000 active; NEDD8-conjugating enzyme Ubc12 (Homo sapiens) + NEDD8-activating enzyme E1 regulatory …; calls only at 25 µM; in the data active = inhibition above about 36%
UHRF1 MBD2 ctr: UHRF1 methylated DNA binding inhibitors, primary screen, counter-screen for MBD2 inhibitor project, biochemical, TR-FRET, human UHRF1, single concentration; UHRF1 binding to methylated oligo; inhibition, % at 4.4 µM; 0.75% of 370,000 active; AID 687016, 2013; in the data active = inhibition above about 21%;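 also: UHRF1 SRA domain binding a hemimethylated CpG hairpin DNA probe; 0% = median of test compound wells and 100% = reference inhibitor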
LEDGF integ inh: blockers of LEDGF/p75-dependent integrase strand transfer – biochemical, TR-FRET, high throughput, primary screen; 0.64% of 370,000 active; AID 743269, 2014; HIV-1 integrase (with human LEDGF/p75); TR-FRET IN-LEDGF/p75 DNA integration, Eu/Cy5; inhibition, % at 3.7 µM;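 active = inhibition above the screen-wide mean plus 3 SD, cut at about 13% in these data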;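 also: signal is the Cy5 over europium emission ratio at 671 and 618 nm; 0% = plate median of compound wells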
proKLK7 act: proKLK7 zymogen activators, primary screen, biochemical, fluorescence intensity; 0.9% of 370,000 active; activation, % at 7 µM; purified proKLK7, EDANS-DABCYL substrate fluorescence; 100% is mature enzyme control, 0% vehicle; Kallikrein-7 (Homo sapiens), P49862;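 active = activation above the mean of all tested compounds plus 3 SD, computed per campaign excluding outliers beyond control limits, cut at about 13% in these data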
Target sequence (P49862 whole entry, looked up): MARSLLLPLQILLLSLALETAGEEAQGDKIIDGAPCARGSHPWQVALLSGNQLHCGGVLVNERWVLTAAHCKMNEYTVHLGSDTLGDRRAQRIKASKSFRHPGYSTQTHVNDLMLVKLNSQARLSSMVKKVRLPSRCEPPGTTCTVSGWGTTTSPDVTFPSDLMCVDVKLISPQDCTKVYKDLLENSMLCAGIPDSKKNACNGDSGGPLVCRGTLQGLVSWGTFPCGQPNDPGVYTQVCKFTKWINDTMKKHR
MBD2 DNA inh: inhibitors of MBD2 binding to methylated DNA, primary screen, biochemical, TR-FRET, DNA-binding domain, human; Methyl-CpG-binding domain protein 2 (Homo sapiens), Q9UBB5; MBD2 binding to methylated oligonucleotide; inhibition, % at 4.4 µM; 0.31% of 370,000 active; in the data active = inhibition above about 13%
KLK7 act conf: proKLK7 zymogen activators, confirmation, biochemical, fluorescence intensity, triplicate. 68% of 3,200 active. purified proKLK7, EDANS-DABCYL substrate fluorescence; scaled: vehicle 0, mature enzyme 100. activation, % at 7 µM. shares compounds with proKLK7 act;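 active = activation, as change over the incubation, above the mean of all tested compounds plus 3 SD, cut at about 13% in these data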
EDANS-DABCYL int: EDANS-DABCYL substrate optical interference, artefact control for kallikrein-7 zymogen activator project, biochemical, fluorescence intensity, high throughput; shares compounds with proKLK7 act; no enzyme, 4 h; solvent 0%, active enzyme control 100%; activation, % at 7 µM; 80% of 3,200 active;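 active = activation above the all-compound mean plus 3 SD, ignoring values outside control-based bounds, cut at about 4.8% in these data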;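 also: value is the 4 h activation minus the activation read at time zero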
K7 EDANS ctr: optically interferes with EDANS-DABCYL fluorescence, kallikrein-7 activator counter-screen; shares compounds with proKLK7 act; EDANS-DABCYL peptide fluorescence interference, no enzyme; EC50, µM; 20% of 250 active; AID 720493;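 active = compounds that raise the fluorescence signal in this interference counterscreen, with EC50 at or below 10 µM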;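 also: intact quenched peptide substrate alone read at 355 nm excitation and 520 nm emission; signal is fluorescence gain from T0 to T4 after four hours at room temperature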
Numbers without * were called inactive; i = inactive; nt = no result given; + = active, no number.

SMILES	Rin1 Abl inh	Neddylation inh	UHRF1 MBD2 ctr	LEDGF integ inh	proKLK7 act	MBD2 DNA inh	KLK7 act conf	EDANS-DABCYL int	others
O=C(Nc1ccccc1C(=O)NCc1ccco1)c1ccco1	-2	i	-3	2	-1	2	nt	nt
CC(C)(C)NC(=O)C(c1ccc(O)cc1)N(Cc1ccc2c(c1)OCO2)C(=O)CCl (configuration not stated)	-4	i	1	0	0	-3	nt	nt
Cc1ccc(C)c(NC(=O)CSc2nc(C)cc(C)c2C#N)c1	-2	i	15	-1	0	10	nt	nt
CCC(=O)Nc1c(OC(=O)CC)ccc2c(C)cc(=O)oc12	-2	nt	0	-1	273*	1	256*	254*
CC(=O)Nc1ccc(-c2nc3ccc(NC(C)=O)cc3o2)cc1	-1	nt	3	-4	33*	-3	26*	16*	K7 EDANS ctr=>69
CCCCOC(=O)Nc1ccc(S(=O)(=O)Nc2nc(C)cc(C)n2)cc1	3	i	3	-5	1	-4	nt	nt
CCc1cc2c(COC(=O)c3cc(S(=O)(=O)N4CCOCC4)ccc3F)cc(=O)oc2cc1O	-5	i	0	1	113*	-4	446*	456*
Cc1ccsc1CN(C)CC(=O)Nc1ccc([N+](=O)[O-])cc1Cl	3	i	1	1	0	1	nt	nt
N#CCSc1nc2c(cc1C#N)CCCCCC2	-1	i	-1	1	15*	-4	34*	33*
CCN1CCN(c2cc3c(nn2)Oc2ccccc2N3C)CC1	-5	nt	0	-7	61*	5	70*	67*
CC1CC2(CC(CN(C3CCCCC3)C3CCCCC3)OC2=O)C(=O)O1 (configuration not stated)	2	i	nt	nt	nt	nt	nt	nt
CCCCNS(=O)(=O)c1ccc(OC)c2ncccc12	-6	i	5	4	0	-3	nt	nt
Cc1nc2ccc(-c3nc4cc(N)ccc4o3)cc2[nH]1	-5	nt	-9	-3	28*	-3	46*	49*
Cc1cc(O)c(-c2cc(C(=O)Nc3cccnc3)[nH]n2)cc1C	-3	i	3	-8	0	4	nt	nt
CC(C)[C@H](NC(=O)OCc1ccccc1)C(=O)OCc1cc(=O)oc2cc(O)ccc12	1	nt	2	-9	28*	0	62*	60*
C=C1CCC2C(C)(C)CCC[C@]2(C)[C@H]1CC1=C(O)C(=O)C(CO)=CC1=O (some centres not stated)	nt	nt	-1	-5	0	0	nt	nt
Cc1coc2c1c(C)cc1oc(=O)c(CC(=O)N[C@H](C(=O)O)C(C)C)c(C)c12	-1	nt	-1	0	23*	-6	29*	37*
O=C(Nc1ccc([N+](=O)[O-])cc1)c1cc(Cl)sc1Cl	-1	i	-3	-2	-1	-7	nt	nt
O=c1ccc2c(-c3ccccc3)c3ccc(O)cc3oc-2c1	-43	i	-439	5	25*	-99	49*	51*
Cc1c(CCC(=O)N2CCC[C@H]2C(=O)O)c(=O)oc2c(C)c3oc4c(c3cc12)CCCC4	-2	nt	3	1	0	10	nt	nt
O=c1oc2cc(O)ccc2cc1-c1ccccc1	0	i	-4	-2	72*	-9	66*	77*
CCOC(=O)c1c(-c2ccccc2)oc2ccc(OCC(=O)O)cc12	-2	nt	0	-1	25*	-1	25*	25*
COc1ccc(CCNCc2cc3ccc(C)cc3[nH]c2=O)cc1OC	0	i	1	-3	1	0	nt	nt
CCCN1CCN(CCCNC(=O)c2cc3c(s2)-c2ccccc2OC3)CC1	-7	i	-5	-1	38*	-3	71*	76*
Cc1nc2nc(-c3cccs3)cn2nc1C	-7	i	-4	-1	68*	-2	68*	66*
SMILES	Rin1 Abl inh	Neddylation inh	UHRF1 MBD2 ctr	LEDGF integ inh	proKLK7 act	MBD2 DNA inh	KLK7 act conf	EDANS-DABCYL int	others
COc1ccccc1-c1coc2c(CN3CCN(C)CC3)c(O)ccc2c1=O	5	nt	17	1	80*	7	73*	73*
CCOc1ccc(C(=O)/C=C/Nc2ccc(S(=O)(=O)Nc3cc(C)nc(C)n3)cc2)cc1	nt	nt	1	2	147*	1	238*	177*
Nc1c(Cl)cc(Cl)cc1C(=O)OCC(=O)N1CCCC1	-2	nt	-1	0	13*	1	18*	15*	K7 EDANS ctr=>70
COC(=O)COc1ccc2cc(-c3ccccc3)c(=O)oc2c1	-4	i	3	0	102*	-1	68*	66*
COC(=O)[C@@H]1[C@H]2C[C@H]3c4[nH]c5ccccc5c4CCN3C[C@@H]2CC[C@@H]1O	-2	i	-2	-3	0	-4	nt	nt
CCOc1ccc(NC(=O)COC(=O)c2n[nH]c3ccccc23)cc1	2	i	-1	1	-1	-8	nt	nt
CCOc1cc2c(cc1/C=C/C(=O)O)OC(C)C2 (configuration not stated)	-4	nt	3	3	62*	-2	72*	69*
CC(=O)c1ccc(-c2ccc(C(=O)N3CCC(C(N)=O)CC3)o2)cc1	-3	+	3	-12	24*	4	27*	29*
COCc1cc(C)nc(SCC(=O)Nc2nc(C)cs2)c1C#N	-1	i	-1	-3	76*	0	140*	136*
CC(C)NC(=O)N(C)C[C@H]1Oc2ccc(NS(=O)(=O)c3ccccc3)cc2C(=O)N([C@H](C)CO)C[C@H]1C	3	i	-2	1	0	2	nt	nt
CCn1c(=N)c(C(=O)NC)cc2c(=O)n3cccc(C)c3nc21	-5	i	-2	-3	76*	-1	67*	73*
